Compound activity deposited in PubChem by National Center for Advancing Translational Sciences (NCATS).
PLK1 PBD block = inhibitors of human PLK1 polo-box domain binding; P53350; Plk1 PBD binding of FITC phosphopeptide, fluorescence polarization; Potency, µM, inactives show max response, negative = inhibition, hits mostly inhibitors; actives 2.8% (n = 360,000); AID 720504; further: series mostly up to about 57 µM; on the % scale 0 is the no-effect control and ±100 the full control effect; nearly all actives have a fitted effect of over 65% in size
G9a inh = blocks human histone lysine methyltransferase G9a; actives 8.8% (n = 350,000); G9a H3K9 monomethylation, AlphaScreen, 2 h; AID 504332; Potency, µM (series often up to 102 µM), without a hit: top-dose activity, negative = inhibition, hits mostly inhibitors; Q96KQ7; further: on the % scale 0 is the no-effect control and ±100 the full control effect; nearly all actives have a fitted effect of over 75% in size
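Signal arises when biotinylated H3K9 peptide, once monomethylated, bridges streptavidin donor and antibody-captured acceptor beads. Enzyme at 20 nM was preincubated 15 min with test compounds; peptide 500 nM and SAM 20 uM then reacted for 2 h.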
Sfp inh = Sfp phosphopantetheinyl transferase inhibition. Q9F4F7. Biochemical Sfp PPTase activity, qHTS. Potency, µM, for inactives: largest response in the series, negative = inhibition, most hits filed as inhibitors. actives 3.5% (n = 310,000);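 further: the enzyme is Sfp with the accession as filed and its product quenches rhodamine fluorescence; 0% = enzyme reaction without inhibitor and -100% = no enzyme wells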
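Sfp 15 nM + cpd, 15 min RT; start w/ rhodamine-CoA 5 uM, BHQ-2-YbbR 12.5 uM (final); 50 mM Hepes pH 7.6, 10 mM MgCl2, 0.01% NP-40, 0.01% BSA; read 525/598 nm at 0 and 30 min.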
BAZ2B inh = BAZ2B (human) inhibition | Q9UIF8 | AlphaScreen BAZ2B-H3K14Ac peptide displacement | Potency, µM (series often up to 114 µM), without a hit: at the top dose activity change, negative = inhibition, hits mostly inhibitors | actives 4.4% (n = 360,000); further: on the % scale 0 is the no-effect control and ±100 the full control effect; nearly all actives have a fitted effect of over 60% in size
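Inhibition is scored as reduced AlphaScreen emission. The BAZ2B/b-H3(5-23)K14Ac complex (50 nM each) in PBS pH 7.4, 0.01% Tween-20 meets compound (up to 110 uM) for 30 min at RT before bead addition.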
JMJD2A Tudor = inhibitors of human JMJD2A Tudor domain; AlphaScreen JMJD2A-Tudor / H3K4me3 peptide binding; Potency, µM (titrated, usually from 114 µM), for the others: at the highest dose activity change, negative = inhibition, usual class: inhibitors; actives 4.4% (n = 390,000); further: on the % scale 0 is the no-effect control and ±100 the full control effect; nearly all actives have a fitted effect of over 50% in size
HP1b binding inh = HP1-beta chromodomain-methylated histone interaction inhibition. AlphaScreen HP1-beta / biotin-H3K9me3 peptide binding. Potency, µM (top dose mostly 114 µM), inactives show at the highest dose activity change, negative = inhibition, usual class: inhibitors. P83916. actives 0.56% (n = 390,000); further: nearly all actives have a fitted effect of over 70% in size
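Compound inhibition of the preformed complex between 50 nM HP1-beta and 50 nM biotinylated H3K9me3 peptide was read by AlphaScreen. Buffer was PBS pH 7.4 with 0.01% Tween-20. Incubations ran 30 min at room temperature, with 10 ug/mL donor/acceptor beads.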
An asterisk follows results filed as active; ? = inconclusive; nt = not tested or not shown; [ ] = dose if it differs, or a comment. Shown are actives, neighbours in structure and some others; about 12% of the full set was active somewhere. The call rests on the fitted dose curve; in most records, active means well fitted curve in the direction sought with a large enough effect; inconclusive means small, poorly fitted or top-dose-only effect, or another doubt; inactive means no such curve, though single readings can be large; an effect the other way counts as inactive or inconclusive. Potency means the concentration at half of the fitted maximal effect.

SMILES | PLK1 PBD block | G9a inh | Sfp inh | BAZ2B inh | JMJD2A Tudor | HP1b binding inh
Cc1ccccc1C(=O)NC(=S)Nc1sc2c(c1C#N)CCCC2 | ? | ? | 8.5% | -37.3% | ? | -10.6%
Nc1nc(-c2ccc(Cl)cc2)c(N=Nc2ccc(S(=O)(=O)N3CCOCC3)cc2)s1 | -3.3% | ? | -3.9% | 7.08µM* | ? | ?
Cc1cc(NC(=O)c2cc([N+](=O)[O-])cc([N+](=O)[O-])c2C)no1 | -12.8% | nt | 79.4µM* | ? | -26.2% | 10.0%
Cc1cc2ccccn2c1C(=O)c1cc([N+](=O)[O-])cc([N+](=O)[O-])c1 | -6.4% | 31.6µM* | 4.1% | 10µM* | 17.8µM* | ?
CC1CCc2nc3ccc(S(=O)(=O)N4CCC(C(=O)N5CCCCCC5)CC4)cc3c(C(=O)O)c2C1 (centres undefined) | 5.5% | 44.7µM* | 13.2% | -21.1% | -16.1% | -8.4%
CC(NC(=O)Cc1cc(F)cc(F)c1)C(=O)NC(C(=O)OC(C)(C)C)c1ccccc1 (centres undefined) | nt | nt | 5.8% | nt | nt | nt
COc1ccccc1C(=O)N1CCN(Cc2cc(=O)oc3cc(C)ccc23)CC1 | nt | -4.9%[59 µM] | nt | -3.8% | -8.2% | 36.1%
N#Cc1nc(Nc2cccc3ccccc23)nc(NC2CCCC2)n1 | nt | nt | nt | nt | -26.7% | nt
CC1=C(C(=O)N2CCOCC2)C(c2ccc(Cl)cc2)NC(=S)N1 (centres undefined) | -19.3% | 70.8µM* | -7.1% | 21.6% | -6.2% | 48.7%
O=C(NNC(=S)NCC1CCCO1)c1cc(Br)ccc1Cl (centres undefined) | -4.8% | 29.0% | 24.9% | 0.6% | -13.8% | 56.5%
CCOc1ccc(CCNC(=O)c2c(C)nn(-c3ccccc3)c2Cl)cc1OCC | 2.7% | 46.9% | 6.9% | 1.3% | -17.8% | 49.9%
CCCCc1nc2cc(C(=O)N3CCN(c4nc(C)cnc4C)CC3)ccc2o1 | -12.0% | -5.8% | 14.1% | -27.0% | -30.1% | 34.7%
Cc1cccc2c(=O)n(C(=O)c3ccccc3)c(N)nc12 | 7.4% | nt | nt | nt | nt | nt
Cc1ccc(C)c(NC(=O)CSc2nnc(-c3cc(C)[nH]n3)n2N)c1 | -12.5% | 10.8%[0.0925 µM] | 6.2% | -4.5% | -5.3% | 19.4%
CC[C@H](C)[C@H]1CNC(=O)C(=O)N1CC1CCN(CCc2ccc(Cl)c(Cl)c2)CC1 | -7.4% | nt | nt | nt | -14.4% | 57.9%
N[C@H](C(=O)O)[C@H](Cc1ccccc1)C(=O)O | nt | 7.08µM* | nt | nt | nt | nt
CCOc1cc(/C=N/N=C2/NC(=O)C(CC(=O)O)S2)ccc1OCc1ccc(Cl)cc1Cl (centres undefined) | 26.7µM* | nt | -4.0% | 28.2µM* | 39.8µM* | 44.7µM*
COCCCn1c(SCC(=O)NC2CCCCC2)nc2ccccc2c1=O | -7.6% | 27.9% | 2.3% | 3.4% | -12.8% | 6.2%
COc1ccc(Cn2c(C)nc3c(c(=O)c4ccccc4n3C)c2=O)cc1 | 2.1% | 7.1% | 6.9% | -12.4% | -14.2% | 18.4%
Cc1ccc(C2=NN=C(NC(=O)CSc3nnc4c5ccccc5n(C)c4n3)SC2)cc1 | -25.5% | 44.7µM* | 3.1% | -9.8% | ? | 15.0%
CNC(=O)COC(=O)c1c2c(nc3ccccc13)CCC2 | -13.6% | nt | -3.1% | 50.1µM* | ? | 10.9%
Cn1nnnc1Sc1ncnc2scc(-c3cccs3)c12 | nt | -20.7%[0.501 µM] | nt | 10µM* | 25.1µM* | ?
OC[C@H]1O[C@@H](O[C@@H]2OC=C[C@H]3[C@H](O)[C@@H]4O[C@]4(CO)[C@@H]23)[C@H](O)[C@@H](O)[C@@H]1O | nt | nt | -1.3% | nt | nt | nt
CC(=O)Nc1cccc(-c2ccnc3c2CC(C)(C(=O)NCc2ccc(N(C)C)cc2)O3)c1 (centres undefined) | -2.0% | nt | nt | nt | nt | nt
CSCCC(NC(=O)c1ccccc1)C(=O)N1CC(C)OC(C)C1 (centres undefined) | 4.9% | 11.9%[59 µM] | nt | 9.5% | 8.4% | 36.6%
SMILES | PLK1 PBD block | G9a inh | Sfp inh | BAZ2B inh | JMJD2A Tudor | HP1b binding inh
COc1cc(C(=O)Nc2ccccc2OCc2cc(=O)n3c(C)csc3n2)cc(OC)c1OC | nt | 4.7%[59 µM] | nt | 0.9% | -1.7% | 22.8%
CN(C)c1ccc(/C=N/N2C(=S)SC(C)(C)C2N(O)C(=O)Nc2ccc([N+](=O)[O-])cc2)cc1 (centres undefined) | 26.7µM* | 15.7%[12.7 µM] | 19.2% | ? | 56.2µM* | ?
COc1cccc(C(=O)Nc2cccc(NC(=O)c3cccs3)c2)c1 | -9.4% | 11.4% | 3.2% | -9.4% | -24.5% | 13.9%
COc1ccccc1-c1noc(-c2ccc(N3CCN(c4ccccc4)CC3)c([N+](=O)[O-])c2)n1 | nt | -7.6%[59 µM] | nt | -2.2% | 0.3% | 59.4%
Cc1ccccc1CSCC(=O)NC(=O)NCc1ccco1 | -25.0% | 44.7µM* | 7.7% | -98.7% | 44.7µM* | ?
COc1cc(C2NC(C(=O)O)CS2)ccc1OCc1ccccc1C#N (centres undefined) | nt | 20µM* | 17.8µM* | -2.8% | nt | nt
Cc1ccccc1NC(=O)Nc1ccccc1C(N)=O | 26.7µM* | -2.7%[59 µM] | 9.6% | 2.3% | -13.4% | -7.2%
COc1cc(OC)c2c(=O)cc(-c3ccccc3)oc2c1 | 1.1% | -36.9%[59 µM] | 10.0% | -16.5% | -14.3% | 37.6%
Cc1ccc(N2CC(c3nc(-c4ccc(Cl)cc4)no3)CC2=O)cc1F (centres undefined) | nt | 4.4%[59 µM] | nt | -2.7% | -10.3% | 40.9%
CCC(C)NC(=O)CN1C(=O)c2cccnc2Oc2ccc(C)cc21 (centres undefined) | nt | -5.3%[59 µM] | nt | 12.9% | 50.1µM* | 39.7%
Cc1ccc(CNC(=O)C2COc3ccccc3C2)cc1 (centres undefined) | nt | 9.0%[59 µM] | nt | 19.2% | -14.1% | 54.8%[57 µM]
Cc1ccc(-n2c(SCC(=O)NC3CCS(=O)(=O)C3)nc3ccccc3c2=O)c(C)c1 (centres undefined) | -1.1% | nt | nt | nt | nt | nt
O=C(O)c1cccc(Nc2nc3ccccc3nc2NS(=O)(=O)c2ccccc2)c1 | ? | nt | nt | nt | 6.8% | 19.7%
CCOC(=O)COc1c(Br)cc(/C=C2\SC(=O)N(CC(=O)N3CCCC3)C2=O)cc1OC | 16.8µM* | ? | 0.4% | -25.2% | ? | -18.1%
NS(=O)(=O)c1ccc(NC(=O)c2c(Cl)cccc2Cl)cc1 | 21.2µM* | 1.4%[0.501 µM] | 3.8% | 4.9% | 28.2µM* | -6.8%
CCc1oc2ccccc2c1C(=O)c1cc(I)c(O)c(I)c1 | nt | -39.6%[59 µM] | 39.8µM* | nt | nt | nt
N#C/C(=C/c1ccc(Sc2nc3ccccc3[nH]2)o1)c1cccc(F)c1 | -5.5% | ? | 10.8% | -3.7% | -24.5% | 38.2%
CC1CCCCC1NC(=O)CCS(=O)(=O)c1cc2c(cc1Cl)NC(=O)CO2 (centres undefined) | -22.4% | 15.0% | 10.1% | -19.8% | -15.0% | 23.3%
Cc1ccc(-n2c(C)cc(C(=S)N3CCOCC3)c2C)cc1C | ? | nt | -22.8% | 50.1µM* | 44.7µM* | ?
Cc1nc2nc(SCC(=O)NCCCN3CCCC3)nn2c(C)c1Cc1ccccc1Cl | 7.7% | 79.4µM* | 3.1% | -13.4% | -34.5% | -11.2%
CC(=NNC(=O)Cn1ccc(C(F)(F)F)n1)c1ccc(-n2ccnc2)cc1 | -2.0% | nt | nt | nt | -16.4% | 17.9%
